Compound activity as filed in PubChem.
Compounds with a hit are over-represented: about 19% of the library has one in this group of screens.
TDP1 cell CPT = qHTS for Inhibitors of human tyrosyl-DNA phosphodiesterase 1 (TDP1): qHTS in cells in presence of CPT. hit rate 12% among 420,000. chicken DT40 Tdp1-/-;hTDP1 cells + 20 nM CPT, ATP luminescence, 48 h. Potency, µM (top dose mostly 46.2 µM), without a hit: at the top dose activity change, negative = growth inhibition, actives largely listed as inhibitors. AID 686979, 2013; further: potency means the concentration at half of the fitted maximal effect; nearly all actives have a fitted effect of over 55% in size
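Cell growth measured by CellTiter-Glo luminescence after a minimum 48 h, 37 C compound exposure with 20 nM CPT in Tdp1-knockout DT40 cells stably expressing hTDP1, seeded 400/well; qHTS titration format.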
TDP1 cell noCPT = qHTS for Inhibitors of human tyrosyl-DNA phosphodiesterase 1 (TDP1): qHTS in cells in absence of CPT; DT40 Tdp1-/- hTDP1 cells, no CPT, ATP luminescence, 48 h; Potency, µM (top dose mostly 46.2 µM), for the others: at the highest dose activity change, negative = growth inhibition, hits mostly inhibitors; hit rate 15% among 420,000; AID 686978, 2013; further: potency means the concentration at half of the fitted maximal effect; nearly all actives have a fitted effect of over 55% in size
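Luminescent ATP content (CellTiter-Glo) served as the growth readout. Knockout chicken DT40 cells expressing human TDP1 were exposed to compounds without camptothecin for a minimum 48 hr at 37 °C.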
HT1080 IDH1KD tx = qHTS for induction of synthetic lethality in tumor cells producing 2HG: qHTS for the HT-1080-IDH1KD cell line; Potency, µM (top dose mostly 46.1 µM), for inactives: at the highest dose activity, negative = toxicity, hits mostly cytotoxic; AID 686971, 2013; hit rate 2% among 360,000; HT-1080 IDH1 knockdown viability, ATP luminescence, 48 h;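 further: potency means the concentration at half of the fitted maximal effect; 0% = DMSO wells and -100% = cell-free medium wells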
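HT-1080-IDH1KD cells (IDH1 knocked down), 750/well in RPMI with 5% FBS, treated with compound 48 h at 37 degrees C. Viability by CellTiter-Glo luminescence, normalised to DMSO and no-cell wells; concentration-response curves classed.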
HT1080-NT tox = qHTS for induction of synthetic lethality in tumor cells producing 2HG: qHTS for the HT-1080-NT fibrosarcoma cell line. HT-1080-NT fibrosarcoma viability, CellTiter-Glo ATP luminescence, 48 h. Potency, µM (top dose mostly 46.1 µM), for the others: at the highest dose activity, negative = less viability, most hits filed as cytotoxic. hit rate 1.6% among 360,000. AID 686970, 2013;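 further: NT is the 2HG producing partner of a matched IDH1 knockdown line; potency means the concentration at half of the fitted maximal effect; 0% = DMSO-treated cells and -100% = media-only wells without cells; nearly all actives have a fitted effect of over 55% in size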
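HT-1080-NT; 750 cells/well; 5% FBS RPMI; 48 h compound, 37 degrees C; CellTiter-Glo luminescence; curve fitting and curve-class assignment.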
IL-1B inflam inh = qHTS for Inhibitors of Inflammasome Signaling: IL-1-beta AlphaLISA Primary Screen | THP-1 LPS/ATP IL-1B secretion, AlphaLISA, 16 h; active compounds read low | activity change, % at 57.5 µM | hit rate 4.7% among 360,000 | AID 743279, 2014; in the data active means activity change below about -50%; inconclusive means mostly about -30% to -49%
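THP-1 cells pretreated 1 hr with compounds (up to 57.5 uM final), then stimulated with LPS (250 ng/mL final) plus ATP (1.25 mM final); secreted IL-1B measured by AlphaLISA after 16 hr, decreased signal indicating inhibition.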
* marks the source's active call; other numbers are inactive results. Unless noted, the call rests on the fitted dose curve; in most records, active means well fitted curve in the direction sought with a large enough effect; inconclusive means small, poorly fitted or top-dose-only effect, or another doubt; inactive means no such curve, though single readings can be large; an effect the other way counts as inactive or inconclusive. Unless noted, on the % scale 0 is the no-effect control and ±100 the full control effect.

Screening COC(=O)COc1cc(OCC(=O)OC)c2c(-c3ccccc3)cc(=O)oc2c1 returned TDP1 cell CPT -5%, TDP1 cell noCPT 3%, HT1080 IDH1KD tx 6%, HT1080-NT tox 4% and IL-1B inflam inh 57.
`CC(=O)NCCn1c(SCC#N)nc2ccccc2c1=O` gave TDP1 cell CPT 2%, TDP1 cell noCPT -18%, HT1080 IDH1KD tx 1%, HT1080-NT tox 6% and IL-1B inflam inh 0.
`Cc1ccc([N+](=O)[O-])cc1-c1[nH]c(-c2ccc(O)c(O)c2)nc1-c1ccccc1` gave TDP1 cell CPT 16µM*, TDP1 cell noCPT 16µM*, HT1080 IDH1KD tx -25%, HT1080-NT tox -9% and IL-1B inflam inh 3.
For CCOC(=O)C1CCN(CC(=O)N2CCCc3c2c(=O)oc2ccc(OCc4ccccc4)cc32)CC1 the results were TDP1 cell CPT -22% and TDP1 cell noCPT -22%.
COc1cccc(Nc2nc(N)nc(C(F)(F)F)n2)c1 was read as TDP1 cell CPT -4%, TDP1 cell noCPT -17%, HT1080 IDH1KD tx inconclusive, HT1080-NT tox -29% and IL-1B inflam inh -9.
Cc1ccc(NC(=O)C2CCN(S(=O)(=O)c3cccs3)CC2)cc1 was read as TDP1 cell CPT inconclusive, TDP1 cell noCPT inconclusive, HT1080 IDH1KD tx -19%, HT1080-NT tox -7% and IL-1B inflam inh -26.
Screening Cc1ccc(NS(=O)(=O)c2cc(C(=O)NCCCN(C)C)ccc2Cl)cc1Cl returned TDP1 cell CPT -20%, TDP1 cell noCPT -6%, HT1080 IDH1KD tx -1%, HT1080-NT tox -7% and IL-1B inflam inh -1.
`Cc1nc2ccc(NC(=O)COc3ccccc3[N+](=O)[O-])cc2s1` gave TDP1 cell CPT -7%, TDP1 cell noCPT inconclusive, HT1080 IDH1KD tx -9%, HT1080-NT tox -5% and IL-1B inflam inh -11.
COc1ccc(C(=O)N/N=C/c2ccccn2)cc1OC was read as TDP1 cell CPT inconclusive, TDP1 cell noCPT inconclusive, HT1080 IDH1KD tx -29%, HT1080-NT tox -15% and IL-1B inflam inh -5.
For COc1ccc2[nH]c(=O)c(CN(Cc3ccccc3OC)Cc3nnnn3CC3CCCO3)cc2c1 (centres undefined) the results were TDP1 cell CPT 23µM*, TDP1 cell noCPT inconclusive, HT1080 IDH1KD tx -16%, HT1080-NT tox 4% and IL-1B inflam inh inconclusive.
`CC(C)CN(C(=O)COC(=O)c1nc(Cl)ccc1Cl)c1c(N)n(Cc2ccccc2)c(=O)[nH]c1=O` gave TDP1 cell CPT 2%, TDP1 cell noCPT -8%, HT1080 IDH1KD tx 3%, HT1080-NT tox -1% and IL-1B inflam inh 0.
For C[C@H](NC(=O)c1nc[nH]c1C(=O)NCC(=O)OCc1ccccc1)c1ccccc1 the results were TDP1 cell CPT inconclusive, TDP1 cell noCPT 18µM*, HT1080 IDH1KD tx -1%, HT1080-NT tox 0% and IL-1B inflam inh 3.
O=C(CC(Nc1ccc(Cl)cc1)C(=O)O)c1ccccc1 (centres undefined) was read as TDP1 cell CPT 21µM*, TDP1 cell noCPT -26%, HT1080 IDH1KD tx -19%, HT1080-NT tox 2% and IL-1B inflam inh -7.
For C/C(=N\N=C(N)N)c1cccc([N+](=O)[O-])c1 the results were TDP1 cell CPT inconclusive, TDP1 cell noCPT 13µM*, HT1080 IDH1KD tx -3%, HT1080-NT tox 0% and IL-1B inflam inh -6.
COc1ccc(C(=O)N(Cc2ccccc2)Cc2cc3cc4c(cc3[nH]c2=O)OCCO4)cc1 was read as TDP1 cell CPT 11µM*, TDP1 cell noCPT 11µM*, HT1080 IDH1KD tx -23%, HT1080-NT tox inconclusive and IL-1B inflam inh 13.
For c1ccc2c(c1)OCC(c1nn3c(Cn4nnc5ccccc54)nnc3s1)O2 (centres undefined) the results were TDP1 cell CPT 26µM*, TDP1 cell noCPT inconclusive, HT1080 IDH1KD tx -7%, HT1080-NT tox -23% and IL-1B inflam inh -18.
For CC(C)n1cc(/C=N/NC(=O)COc2cccc3cccnc23)c2ccccc21 the results were TDP1 cell CPT inconclusive, TDP1 cell noCPT inconclusive, HT1080 IDH1KD tx inconclusive, HT1080-NT tox inconclusive and IL-1B inflam inh -78*.
For O=C(CC1C[C@H](C(=O)N2CCOCC2)[C@@]2(CCC3CCCC3)c3[nH]c4ccccc4c3CCN2C1=O)NCCCn1ccnc1 (some centres undefined) the results were TDP1 cell CPT inconclusive, TDP1 cell noCPT inconclusive, HT1080 IDH1KD tx -3%, HT1080-NT tox -1% and IL-1B inflam inh 4.
`CSc1ccc(C(=O)C2CCCN(S(=O)(=O)N(C)C)C2)cc1` (centres undefined) gave TDP1 cell CPT 7%, TDP1 cell noCPT inconclusive, HT1080 IDH1KD tx -7%, HT1080-NT tox -6% and IL-1B inflam inh -6.
COc1ccc(CN2C(=O)COc3ccccc3C2c2nc3ccccc3[nH]2)cc1 (centres undefined) was read as TDP1 cell CPT -22%, TDP1 cell noCPT -6%, HT1080 IDH1KD tx 7%, HT1080-NT tox 8% and IL-1B inflam inh -12.
For O=C1CN(C(=O)CNCc2cccc(Cl)c2)c2ccccc2N1 the results were TDP1 cell CPT -1%, TDP1 cell noCPT 6%, HT1080 IDH1KD tx 13%, HT1080-NT tox 17% and IL-1B inflam inh -3.
`O=C(Nc1ccccc1C(=O)N1CCCC1)c1cccc(S(=O)(=O)N2CCCCC2)c1` gave TDP1 cell CPT -23%, TDP1 cell noCPT inconclusive, HT1080 IDH1KD tx -4%, HT1080-NT tox -2% and IL-1B inflam inh -3.
`C=CCn1c(-c2ccc(OC)cc2)csc1=Nc1c(C)n(C)n(-c2ccccc2)c1=O` gave TDP1 cell CPT 21µM*, TDP1 cell noCPT 21µM*, HT1080 IDH1KD tx -14%, HT1080-NT tox -18% and IL-1B inflam inh -19.
COCC1CCN(C(=O)c2cc(COc3cccc4cnccc34)on2)CC1 was read as TDP1 cell CPT 9.2µM*, TDP1 cell noCPT 4.1µM*, HT1080 IDH1KD tx -27%, HT1080-NT tox -16% and IL-1B inflam inh -53*.
`O=S(=O)(Nc1nccs1)c1cnc(Cl)c(Br)c1` gave TDP1 cell CPT inconclusive, TDP1 cell noCPT inconclusive, HT1080 IDH1KD tx 7%, HT1080-NT tox 4% and IL-1B inflam inh 14.
For O=C(N/N=C/c1ccc(-c2ccc(Cl)c(C(=O)O)c2)o1)c1cc2c(ccc3ccccc32)o1 the results were TDP1 cell CPT 23%, TDP1 cell noCPT 22%, HT1080 IDH1KD tx -24%, HT1080-NT tox -15% and IL-1B inflam inh 2.
For Cn1ccc2c(N3CCCCCC3)cc3c(c21)C1CCC3C1 (centres undefined) the results were TDP1 cell CPT 15µM*, TDP1 cell noCPT 12µM*, HT1080 IDH1KD tx -25%, HT1080-NT tox -29% and IL-1B inflam inh 39.
Screening CCc1noc(C)c1C(=O)NCCN1C(=O)S/C(=C\c2ccc(OC)cc2)C1=O returned TDP1 cell CPT 23µM*, TDP1 cell noCPT 16µM*, HT1080 IDH1KD tx 0%, HT1080-NT tox 2% and IL-1B inflam inh -23.
For CC(C)[C@H](NC(=O)c1ccccc1)C(=O)OCc1nnc(-c2ccccc2)o1 the results were TDP1 cell CPT inconclusive, TDP1 cell noCPT 23µM*, HT1080 IDH1KD tx 27%, HT1080-NT tox 15% and IL-1B inflam inh 34.
